Results: PubChem BioAssay (Tox21)
Where “and” joins values, the source holds several entries; their conditions need not be identical. Equal entries are not always repeated. Records with an inconclusive call do not appear. A call without a number means that no potency is given here. Some structures have more than one record in an assay (separate samples or runs), and their calls can disagree. Calls of active or inactive are those of the source. Unless noted, the call rests on the fitted dose curve; in most records, active means well fitted curve in the direction sought with a large enough effect in the repeat runs; inconclusive means weak or mixed curves; inactive means no such curve, though single readings can be large; an effect the other way counts as inactive or inconclusive.

Assays:
[1] = qHTS assay to identify small molecule agonists of the estrogen receptor alpha (ER-alpha) signaling pathway in the presence of an antagonist - cell viability counter screen (AID 1259386);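 further: series mostly up to about 92 µM; cells exposed to compounds for 22 h at 37 °C before the viability read; nearly all actives have a fitted effect of over 30% in size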
Outline: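 ICI-182,780 at 10.0nM final accompanies the compound titration (15 concentrations, 22hr, 37C) on VM7Luc4E2 cells. The CellTiter-Fluor fluorescence readout runs in the same wells as the luciferase assay.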

[2] = biological target: Progesterone receptor (Homo sapiens) (UniProt P06401); experiment: qHTS assay to identify small molecule antagonists of the progesterone receptor (PR) signaling pathway (AID 1346795; active means well fitted inhibition curve with a large enough effect in the signal ratio in the repeat runs, not every such curve was filed as active; the % refers to the signal ratio; further: potency means the concentration at half of the fitted maximal effect)
Chain of Progesterone receptor (Homo sapiens) (P06401 whole entry, looked up): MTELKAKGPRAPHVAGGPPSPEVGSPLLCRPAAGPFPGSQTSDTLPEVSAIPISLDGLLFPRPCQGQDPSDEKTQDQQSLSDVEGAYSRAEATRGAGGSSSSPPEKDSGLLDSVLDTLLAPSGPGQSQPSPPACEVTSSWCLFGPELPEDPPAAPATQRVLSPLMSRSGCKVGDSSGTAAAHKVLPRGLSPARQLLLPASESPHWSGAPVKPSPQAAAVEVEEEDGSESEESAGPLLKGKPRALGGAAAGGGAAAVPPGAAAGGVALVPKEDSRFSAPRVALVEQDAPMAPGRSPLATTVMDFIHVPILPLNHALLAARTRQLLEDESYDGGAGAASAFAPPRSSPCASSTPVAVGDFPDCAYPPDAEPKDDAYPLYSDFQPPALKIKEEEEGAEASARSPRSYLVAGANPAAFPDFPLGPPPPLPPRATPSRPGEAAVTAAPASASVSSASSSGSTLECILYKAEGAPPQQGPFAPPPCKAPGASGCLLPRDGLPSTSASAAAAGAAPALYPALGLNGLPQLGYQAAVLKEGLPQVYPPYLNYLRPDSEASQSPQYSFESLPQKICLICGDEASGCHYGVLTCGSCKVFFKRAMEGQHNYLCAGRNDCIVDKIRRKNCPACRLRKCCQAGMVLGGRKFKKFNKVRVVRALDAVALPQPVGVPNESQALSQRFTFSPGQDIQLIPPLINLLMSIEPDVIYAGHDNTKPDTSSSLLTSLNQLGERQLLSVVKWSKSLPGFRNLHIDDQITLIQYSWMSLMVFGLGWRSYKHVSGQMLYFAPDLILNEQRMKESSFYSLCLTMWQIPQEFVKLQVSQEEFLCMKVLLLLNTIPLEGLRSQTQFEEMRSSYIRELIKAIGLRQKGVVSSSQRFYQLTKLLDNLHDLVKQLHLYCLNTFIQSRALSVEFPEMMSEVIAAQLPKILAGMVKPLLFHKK
Outline: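 Read-out is fluorescence from the LiveBLAzer B/G FRET substrate, cleaved by a UAS-controlled beta-lactamase in PR-UAS-bla HEK293T cells after 16 hr exposure to compound plus 1 nM promegestone (final), followed by 2 hr at room temperature.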

[3] = qHTS assay to identify small molecule antagonists of the progesterone receptor (PR) signaling pathway - cell viability counter screen (AID 1346798);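 further: HEK293T PR-UAS-bla cells stimulated with the agonist R5020; series mostly up to about 92 µM; nearly all actives have a fitted effect of over 50% in size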
Outline: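 HEK293T PR-UAS-bla, 2% charcoal-stripped FBS; 4 hr pre-plate; cpd + R5020, 16 h 37C; LiveBLAzer read first; then CellTiter-Glo 30 min RT, luminescence.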

[4] = qHTS assay to identify small molecule agonists of the progesterone receptor (PR) signaling pathway - cell viability counter screen (AID 1346799; calls by dose curve; further: nearly all actives have a fitted effect of over 45% in size)
Outline: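 Luminescence from CellTiter-Glo, added after the beta-lactamase FRET read in the same wells, gave cytotoxicity in PR-UAS-bla HEK293T cells treated with compounds for 16 hr at 37C.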

[5] = qHTS assay to identify small molecule antagonists of the TGF-beta/Smad signaling pathway - cell viability counter screen (AID 1346824); further: nearly all actives have a fitted effect of over 50% in size
Outline: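 SBE-bla HEK 293T cells were plated overnight at 37 C, then given compounds in DMSO plus TGF-beta1 (added as 0.25 ng/mL solution) for 5 hr. After the bla read, CellTiter-Glo was added to the same wells and luminescence read after 30 min at room temperature.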

[6] = qHTS assay to identify small molecule agonists of the TGF-beta/Smad signaling pathway - cell viability counter screen (AID 1346829); further: nearly all actives have a fitted effect of over 45% in size; further: potency means the concentration at half of the fitted maximal effect
Outline: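 HEK 293T SBE-bla line, 5 hr compound exposure at 37 C, multiplexed CellTiter-Glo viability read by luminescence.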

[7] = qHTS assay to identify small molecule agonists of the TGF-beta/Smad signaling pathway (AID 1346859; active means well fitted activation curve with a large enough effect in the signal ratio in the repeat runs, not every such curve was filed as active; the % refers to the signal ratio; further: series mostly up to about 77 µM)
Outline: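 SBE-bla HEK 293T, 4,000 cells/well, plated o/n; cpd in DMSO, 5 hr, 37 C/5% CO2; B/G FRET substrate 2 hr RT; ex 405, em 460/530 nm.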

[8] = biological target: Thyrotropin-releasing hormone receptor (Homo sapiens) (UniProt P34981); experiment: qHTS assay to identify small molecule antagonists of the thyrotropin-releasing hormone receptor (TRHR) signaling pathway (AID 1346877; active means well fitted inhibition curve with a large enough effect in the repeat runs, not every such curve was filed as active; further: potency means the concentration at half of the fitted maximal effect)
Chain of Thyrotropin-releasing hormone receptor (Homo sapiens) (P34981 whole entry, looked up): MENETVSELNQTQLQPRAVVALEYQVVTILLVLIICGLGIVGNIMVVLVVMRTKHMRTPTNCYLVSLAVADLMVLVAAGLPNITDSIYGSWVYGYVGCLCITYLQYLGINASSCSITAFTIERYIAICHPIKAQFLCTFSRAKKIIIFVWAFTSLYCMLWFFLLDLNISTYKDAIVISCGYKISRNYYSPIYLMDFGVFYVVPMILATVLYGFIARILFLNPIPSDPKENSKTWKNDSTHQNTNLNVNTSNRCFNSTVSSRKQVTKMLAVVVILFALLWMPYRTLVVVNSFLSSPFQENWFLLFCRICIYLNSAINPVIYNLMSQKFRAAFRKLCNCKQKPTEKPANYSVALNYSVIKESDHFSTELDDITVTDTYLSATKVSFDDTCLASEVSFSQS
Outline: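 Screening used HEK293 cells engineered with TRHR, with a brief 5 min room-temperature compound exposure preceding addition of TRH to 1 nM. The read-out was kinetic calcium-dye fluorescence, concentration-response from 15 doses in triplicate.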

[9] = biological target: Thyrotropin-releasing hormone receptor (Homo sapiens) (UniProt P34981); experiment: qHTS assay to identify small molecule agonists of the thyrotropin-releasing hormone receptor (TRHR) signaling pathway (AID 1346891; calls by dose curve; further: series mostly up to about 58 µM)
Outline: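 Intracellular calcium rise, read as fluorescence every second for 3 min, served as the agonist signal in dye-loaded HEK293 cells expressing TRHR; each compound ran at 15 concentrations in triplicate.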

[10] = Human pregnane X receptor (PXR) small molecule agonists, qHTS cell viability counter screen (AID 1346977); further: nearly all actives have a fitted effect of over 50% in size; further: potency means the concentration at half of the fitted maximal effect
Outline: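 PXR-Luc HepG2, 2,000 cells/well, 5% charcoal-stripped FBS; 5hr settle; cpd 24hr, 37C/5% CO2; CellTiter-Fluor at 23hr, read 1hr later (fluorescence).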

[11] = Caspase-3/7 induction in HepG2 cells by small molecules, qHTS assay (AID 1346978); further: nearly all actives have a fitted effect of over 15% in size
Outline: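 Wild-type HepG2 cells (2,000/well) were settled 5 h at 37 C, 5% CO2, then exposed to compounds in DMSO for 17 h. Caspase-3/7 activity was read by luminescence 30 min after adding Caspase-Glo 3/7 reagent at room temperature.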

[12] = Caspase-3/7 induction in CHO-K1 cells by small molecules, qHTS cell viability counter screen (AID 1346979); further: nearly all actives have a fitted effect of over 35% in size
Outline: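 Cells (CHO-K1, wild type) are plated at 1,500 per well and incubated 5hr. Test compounds in DMSO are then pinned in, followed by 16hr at 37C and 5% CO2. Viability is read by CellTiter-Fluor fluorescence after 1hr.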

[13] = Caspase-3/7 induction in CHO-K1 cells by small molecules, qHTS assay (AID 1346980); further: nearly all actives have a fitted effect of over 15% in size
Outline: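 Wild-type cells were seeded at 1,500 per well and settled 5 hr at 37 C, 5% CO2, then exposed to DMSO-dissolved compounds for 17 hr. Caspase-Glo 3/7 reagent was added, and luminescence was read after 30min at room temperature.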

[14] = Caspase-3/7 induction in HepG2 cells by small molecules, qHTS cell viability counter screen (AID 1346981); further: nearly all actives have a fitted effect of over 30% in size; further: potency means the concentration at half of the fitted maximal effect
Outline: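 Multiplexed with the caspase-3/7 assay: HepG2 cells, 16 hr compound treatment, CellTiter-Fluor viability detection by fluorescence.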

[15] = biological target: Nuclear receptor subfamily 1 group I member 2 (Homo sapiens) (UniProt O75469); experiment: Human pregnane X receptor (PXR) small molecule agonists, qHTS assay (AID 1346982); further: nearly all actives have a fitted effect of over 35% in size; further: potency means the concentration at half of the fitted maximal effect
Chain of Nuclear receptor subfamily 1 group I member 2 (Homo sapiens) (O75469 whole entry, looked up): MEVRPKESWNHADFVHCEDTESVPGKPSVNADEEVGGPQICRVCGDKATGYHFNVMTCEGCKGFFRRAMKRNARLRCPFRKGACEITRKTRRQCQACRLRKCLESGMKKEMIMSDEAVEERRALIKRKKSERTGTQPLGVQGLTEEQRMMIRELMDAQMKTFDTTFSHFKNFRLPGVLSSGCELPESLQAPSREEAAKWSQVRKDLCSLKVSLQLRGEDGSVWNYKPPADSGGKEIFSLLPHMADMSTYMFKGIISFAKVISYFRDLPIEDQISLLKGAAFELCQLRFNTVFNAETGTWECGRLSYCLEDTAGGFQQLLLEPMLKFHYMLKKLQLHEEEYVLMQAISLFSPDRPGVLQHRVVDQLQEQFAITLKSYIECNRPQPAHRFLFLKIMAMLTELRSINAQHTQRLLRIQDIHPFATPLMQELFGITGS
Outline: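 We seeded PXR-Luc HepG2 cells in assay medium containing 5% charcoal-stripped FBS, added compounds 5 hr later, incubated 24 hr, and read luminescence with ONE-Glo reagent.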

[16] = biological target: Acetylcholinesterase (Homo sapiens) (UniProt P22303); experiment: Acetylcholinesterase (AChE) small molecule antagonists: colormetric cell-based qHTS assay (AID 1347395; calls by dose curve; further: nearly all actives have a fitted effect of over 30% in size; further: potency means the concentration at half of the fitted maximal effect)
Chain of Acetylcholinesterase (Homo sapiens) (P22303 whole entry, looked up): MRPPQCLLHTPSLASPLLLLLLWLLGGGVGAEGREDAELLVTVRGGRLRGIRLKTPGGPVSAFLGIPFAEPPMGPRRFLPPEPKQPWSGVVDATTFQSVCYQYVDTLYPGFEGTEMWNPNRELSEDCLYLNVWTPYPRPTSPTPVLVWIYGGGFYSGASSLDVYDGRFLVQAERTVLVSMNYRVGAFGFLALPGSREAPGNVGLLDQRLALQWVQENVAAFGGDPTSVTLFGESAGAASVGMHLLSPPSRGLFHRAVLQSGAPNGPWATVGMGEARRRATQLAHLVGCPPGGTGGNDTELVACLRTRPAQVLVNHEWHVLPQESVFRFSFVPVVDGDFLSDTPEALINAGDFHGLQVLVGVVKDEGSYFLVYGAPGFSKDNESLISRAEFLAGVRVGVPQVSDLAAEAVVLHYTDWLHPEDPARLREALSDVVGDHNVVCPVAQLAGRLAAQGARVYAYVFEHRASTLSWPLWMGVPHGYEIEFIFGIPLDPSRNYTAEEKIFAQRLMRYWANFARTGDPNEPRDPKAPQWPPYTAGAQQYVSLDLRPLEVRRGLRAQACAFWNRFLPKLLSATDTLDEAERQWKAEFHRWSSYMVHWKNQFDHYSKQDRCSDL
Outline: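 Colorimetric read-out: DTNB detects thiocholine released when cellular AChE in SH-SY5Y cells hydrolyses acetylthiocholine. Cells attached overnight, received compound for 30 min at 37 C, then substrate mix for 90 min at 37 C.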

[17] = biological target: Progesterone receptor (Homo sapiens) (UniProt P06401); experiment: qHTS assay to identify small molecule agonists of the progesterone receptor (PR) signaling pathway (AID 1346784; calls by dose curve; further: nearly all actives have a fitted effect of over 30% in size)
Outline: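 Beta-lactamase reporter read-out: after 16 hr compound treatment at 37C and a further 2 hr at room temperature with LiveBLAzer B/G FRET substrate, fluorescence was measured in PR-UAS-bla HEK 293T cells grown in 2% charcoal-stripped serum.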

[18] = biological target: Nuclear receptor subfamily 1 group I member 2 (Rattus norvegicus) (UniProt Q9R1A7); experiment: Rat pregnane X receptor (rPXR) activation by small molecules, qHTS assay (AID 1346983); conditions: rPXR luciferase reporter cells, One-Glo luminescence, 24 h; stronger effect = higher value; further: nearly all actives have a fitted effect of over 20% in size
Chain of Nuclear receptor subfamily 1 group I member 2 (Rattus norvegicus) (Q9R1A7 whole entry, looked up): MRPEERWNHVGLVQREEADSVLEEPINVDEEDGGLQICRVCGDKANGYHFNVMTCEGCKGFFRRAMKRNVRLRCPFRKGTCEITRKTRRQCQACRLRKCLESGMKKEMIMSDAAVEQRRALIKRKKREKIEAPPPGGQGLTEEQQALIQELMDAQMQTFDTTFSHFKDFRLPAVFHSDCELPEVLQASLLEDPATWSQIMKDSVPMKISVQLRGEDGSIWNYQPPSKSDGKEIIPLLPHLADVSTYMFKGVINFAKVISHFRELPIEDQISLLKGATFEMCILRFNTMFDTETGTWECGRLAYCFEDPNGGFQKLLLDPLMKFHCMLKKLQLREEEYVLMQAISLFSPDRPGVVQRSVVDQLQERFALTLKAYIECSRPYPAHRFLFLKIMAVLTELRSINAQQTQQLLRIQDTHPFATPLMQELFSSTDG
Outline: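 Cell-based rPXR luciferase reporter assay, 2,000 cells per well, rested 5hr at 37 C before compound addition in DMSO, then 24 hr at 37 C. One-Glo reagent was added and luminescence read after 30 min at room temperature.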

[19] = biological target: Nuclear receptor subfamily 1 group I member 2 (Homo sapiens) (UniProt O75469); experiment: CYP3A4 induction through human pregnane X receptor (PXR) by small molecules, qHTS assay (AID 1346984); further: nearly all actives have a fitted effect of over 40% in size; further: potency means the concentration at half of the fitted maximal effect
Outline: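 qHTS, concentration-response format: HepG2 DPX-2 line, PXR/CYP3A4-luc. Exposure 24 h, 37C. Substrate Luciferin-IPA 3uM final, 3 h. Detection One-Glo, 30 min RT.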

[20] = biological target: Nuclear receptor subfamily 1 group I member 2 (Homo sapiens) (UniProt O75469); experiment: Human pregnane X receptor (PXR) activation by small molecules, qHTS assay (AID 1346985); further: nearly all actives have a fitted effect of over 40% in size; further: potency means the concentration at half of the fitted maximal effect
Outline: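 DPX-2 cells (HepG2 co-transfected with a PXR response element and a CYP3A4-promoter luciferase construct) were seeded at 2,000 per well, rested 5 hr at 37C, then exposed to DMSO-dissolved compounds for 24 hr. Activation was read as luciferase luminescence.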

SMILES	Potency [1]	Potency [2]	Potency [3]	Potency [4]	outcome [5]	Potency [6]	outcome [7]	Potency [8]	outcome [9]	Potency [10]	outcome [11]	Potency [12]	outcome [13]	Potency [14]	Potency [15]	Potency [16]	Potency [17]	max activation [18]	Potency [19]	Potency [20]
CCCOC(=O)c1cncn1C(C)c1ccccc1 (configuration not stated)	inactive	inactive	inactive	inactive	inactive	inactive	inactive	inactive	inactive	inactive	inactive	inactive	inactive	inactive	inactive	inactive	–	–	–	–
CNC(=O)Oc1cc(C)c(N(C)C)c(C)c1	inactive	–	inactive	inactive	inactive	inactive	inactive	inactive	inactive	inactive	inactive	–	inactive	inactive	30.6 µM (active)	2.52 µM (active)	inactive	–	–	–
O=C1C2CC=CCC2C(=O)N1SC(Cl)(Cl)Cl (configuration not stated)	inactive	inactive and 42.6 µM (active)	–	–	inactive	inactive and 48.2 µM (active)	inactive	inactive and 33.3 µM (active)	inactive	inactive and 21.3 µM (active)	inactive	–	inactive	inactive and 60.1 µM (active)	inactive	inactive	inactive	-17% (inactive)	inactive	inactive
CC1=C2[C@H]3OC(=O)[C@@H](C)[C@@H]3CC[C@@]2(C)C=CC1=O	inactive	inactive	inactive	inactive	inactive	inactive	inactive	inactive	inactive	–	inactive	–	inactive	inactive	7.5 µM (active)	inactive	–	8.61% (inactive)	11.2 µM (active)	2.82 µM (active)
BrCc1ccc(Br)cc1	inactive	–	–	inactive	inactive	inactive	–	inactive	inactive	inactive	inactive	inactive	inactive	inactive	inactive	71 µM (active)	inactive	–	–	–
OCC(Cl)CCl (configuration not stated)	inactive	–	inactive	inactive	inactive	inactive	inactive	inactive	inactive	–	inactive	inactive	inactive	inactive	inactive	inactive	inactive	–	–	–
CCOC1Oc2ccc(OS(C)(=O)=O)cc2C1(C)C (configuration not stated)	inactive	30.4 µM (active)	–	–	inactive	inactive	inactive	inactive	inactive	–	inactive	–	inactive	inactive	21.5 µM (active)	inactive	inactive	–	–	–
